How the values were obtained:
Conditions in all cases: concentration: 1 μM, replicates: in singlicate; n = 1
CDKL3 = test system: CDKL3
CDKL5 = test system: CDKL5
CHEK1 = test system: CHEK1
CHEK2 = test system: CHEK2
CIT = test system: CIT
CLK1 = test system: CLK1
CLK2 = test system: CLK2
CLK3 = test system: CLK3
CLK4 = test system: CLK4
CSF1R-autoinhibited = test system: CSF1R-autoinhibited
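Also: KINOMEscan kinase panel screen.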

SMILES	%Inh (CDKL3) [%]	%Inh (CDKL5) [%]	%Inh (CHEK1) [%]	%Inh (CHEK2) [%]	%Inh (CIT) [%]	%Inh (CLK1) [%]	%Inh (CLK2) [%]	%Inh (CLK3) [%]	%Inh (CLK4) [%]	%Inh (CSF1R-autoinhibited) [%]
CCn1c(-c2ccoc2)nc2cnccc21 [SB-733887]	0	0	17	24	19	26	0	0	3	15
O=C(Nc1n[nH]c2nc(-c3ccccc3)c(Br)cc12)C1CC1 [SB-708998]	0	0	15	0	19	17	0	0	21	0
Cc1nnc(-c2ccc(C)c(-c3ccc(C(=O)O)cc3)c2)o1 [GW608005]	0	0	5	0	32	10	0	0	0	0
COc1ccc(-c2coc3ccc(-c4nnc(SCc5cccc(C#N)c5)o4)cc23)cc1	0	9	0	0	5	47	10	0	57	0
COC(=O)c1c(-c2ccccc2)c2cc(C)ccc2c(=O)n1Cc1ccccc1	0	0	0	0	0	0	0	0	0	0
CCC(=O)c1c(-c2ccccc2)c2cc(Cl)ccc2c(=O)n1Cc1cc(C(=O)NC2CC2)n(C)n1	0	6	0	6	7	0	0	0	0	0
O=C(Nc1n[nH]c2nc(-c3ccccc3)c(Cl)cc12)C1CC1 [SB-734909]	2	0	0	22	0	0	0	15	0	0
Cc1nn2c(=O)cc(N3CCOCC3)nc2n1Cc1cccc(Cl)c1Cl [GSK2342769]	0	8	26	0	10	20	1	16	22	0
O=C(Nc1ccc2c(c1)OCO2)NC1CCN(c2ccnc(NCc3ccc(F)cc3)n2)CC1 [GSK1379859]	0	3	19	0	0	23	0	0	10	0
O=C(NCCNc1ccnc(Nc2ccc(F)cc2)n1)Nc1ccc2c(c1)OCO2 [GSK1379882]	0	4	0	18	44	17	13	9	17	13
CCCC(=O)Nc1n[nH]c2ncc(-c3cccc4ccccc34)cc12 [SB-642057]	0	3	0	0	1	30	0	0	8	0
COc1cc2ncn(-c3cc(OCc4ccncc4Br)c(C(N)=O)s3)c2cc1OC [GW854278]	0	0	0	10	3	10	38	0	0	0
FC(F)(F)c1ccc(-c2ncn(CCCN3CCOCC3)c2-c2ccncc2)cc1 [SB-217780]	0	16	0	33	0	12	0	0	0	0
COc1ccc(Nc2nccc(N3CCC(NS(=O)(=O)c4ccc(NC(C)=O)cc4)C3)n2)cc1 (stereo not drawn) [GSK1379729]	4	0	14	0	22	25	0	0	27	0
CCC(=O)c1c(-c2ccccc2)c2cc(Cl)ccc2c(=O)n1Cc1cc(S(C)(=O)=O)n(CCC(C)(C)O)n1	17	40	13	19	2	0	1	9	2	6
COc1cc(Nc2ccnc3ccc(C(F)(F)F)cc23)cc(OC)c1OC [GW577382]	8	0	0	0	11	25	0	0	14	14
Cc1ccc(-c2ccc3c(ccc4sc5c(c43)NC[C@@H](C)N=C5N(C)C)n2)cn1	0	0	0	1	0	0	0	0	0	14
CCCNC(=O)Nc1ccc(Oc2ncnc3ccn(C)c23)cc1	18	7	0	0	1	0	0	0	4	7

SMILES	%Inh (CDKL3) [%]	%Inh (CDKL5) [%]	%Inh (CHEK1) [%]	%Inh (CHEK2) [%]	%Inh (CIT) [%]	%Inh (CLK1) [%]	%Inh (CLK2) [%]	%Inh (CLK3) [%]	%Inh (CLK4) [%]	%Inh (CSF1R-autoinhibited) [%]
Nc1ncnc2c1ncn2-c1cccc(F)c1 [SKF-97560]	0	21	17	0	6	22	0	0	0	19
Cc1nc(N(C)[C@H]2CN(C(=O)CC#N)CC[C@H]2C)c2cc[nH]c2n1	0	6	48	0	0	13	15	0	0	0
COc1cc2nccc(Nc3ccc(OCc4ccc(NC(C)=O)cc4)cc3)c2cc1OC.Cl [GW440135]	20	0	0	0	0	8	0	10	0	25
Cn1c(=O)c(F)c(Nc2ccc(I)cc2F)c2c(=O)n(OC[C@H](O)CO)cnc21	7	0	0	0	17	7	16	17	0	0
Cc1cccc(-c2cc(-c3c[nH]nc3-c3ccccn3)ccn2)c1 [GW679395]	0	0	0	0	45	18	2	0	6	0
O=C(Nc1n[nH]c2cc(-c3ccccc3F)ccc12)C1CC1 [SB-733371]	14	0	0	13	7	2	0	14	0	0
Cc1cc(Nc2nc(-c3cccc(C)n3)nc3ccccc23)ccn1 [GW872411]	0	0	0	0	0	11	0	0	0	0
Nc1nc(-c2ccccc2F)c(-c2ccnc3ccccc23)s1 [GW560459]	0	0	0	14	30	12	0	8	7	24
COC(=O)c1c(-c2ccccc2)c2cc(Br)ccc2c(=O)n1Cc1ccc(S(C)(=O)=O)cc1	22	26	0	23	23	0	14	0	13	7
COc1cccc(C2=C(N(C)c3ccccc3)C(=O)NC2=O)c1 [SB-334865]	0	0	0	0	6	15	0	0	13	0
Cc1ccc(Oc2ccc(Nc3ncnc4cc[nH]c34)cc2C)cn1	3	3	6	22	57	0	0	0	24	0
O=C1NC(=O)C(c2ccccc2)=C1Nc1cccc(O)c1 [SB-390534]	0	0	0	16	0	40	21	19	10	0
COc1ccc(-n2cnc3c(N)ncnc32)cc1 [SKF-97236]	0	0	2	0	19	48	48	0	47	0
CCS(=O)(=O)c1ccc(OC)c(Nc2ncc(-c3ccc(F)cc3)o2)c1.Cl [GW591947]	59	0	0	0	21	25	40	79	23	0
CCC(=O)c1c(-c2ccccc2)c2cc(Cl)ccc2c(=O)n1Cc1cc(S(C)(=O)=O)n(CC(N)=O)n1	16	0	0	0	11	0	7	0	63	0
COc1cc(OC)cc(-c2cc3cnc(N)nc3nc2NC(=O)NC(C)(C)C)c1	2	0	0	10	0	30	0	0	7	0
COC(=O)c1c(-c2ccccc2)c2cc(Br)ccc2c(=O)n1Cc1ccc(NC(=O)CCC(=O)O)cc1	12	6	0	25	33	0	0	0	17	0
O=C(NCc1cccs1)c1cc(C(=O)c2c(Cl)cccc2Cl)c[nH]1 [GW823670]	21	0	22	0	16	0	22	0	0	0

Source: PMC5540273 (PLoS ONE, 2017)
